Reference: PubChem BioAssay (NCATS)
“And” between values parts separate entries of the source, which are not always exact repeats. Identical values can stand only once. Inconclusive results are not listed. The source made the active and inactive calls. Unless noted, calls follow the shape of the dose curve; as a rule, active = well fitted curve in the direction sought with a large enough effect; inconclusive = small, poorly fitted or top-dose-only effect, or another doubt; inactive = no such curve, though single readings can be large; an effect the other way counts as inactive or inconclusive.

Columns and labels:
[1] = Cellular Toxicity (caspase-3) HepG2 (AID 654);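 also: cells exposed to compound for 16 hours before reading; 0% = DMSO alone and 100% = caspase signal from 100 µM tamoxifen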
Summary of the method: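 Cells plated 5 hr at 37 °C, compound added, incubated 16 hr at 37 °C. Caspase-Glo 3/7 reagent followed, 20 min at room temperature, then luminescence read. Activation scored as signal increase; AC50 from Hill fit.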

[2] = Cellular Toxicity (caspase-3) HUV-EC-C (AID 656);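 also: 0% = DMSO basal and 100% = 100 µM tamoxifen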
Summary of the method: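 Luminescent Caspase-Glo 3/7 readout after 16 h, 37 °C compound exposure of HUV-EC-C endothelial cells, 1000 per well, complete medium. AC50 derived by Hill fitting, with DMSO as baseline and 100 uM tamoxifen as full activation.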

[3] = Cellular Toxicity (caspase-3) SHSY5Y (AID 657)
Summary of the method: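 Luminescent Caspase-Glo 3/7 read-out, 1 hr room temperature, follows 16 hours of compound treatment of SH-SY5Y cells at 37 °C. Normalization: DMSO basal, 10 uM staurosporine as 100%; AC50 values from Hill-equation concentration-response fits.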

[4] = Cellular Toxicity (caspase-3) BJ (AID 658);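 also: 0% = DMSO basal and 100% = 10 µM staurosporine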
Summary of the method: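 BJ human foreskin fibroblasts, 1000 cells/well, treated 16 hours at 37 °C in complete medium; caspase 3/7 activity by Caspase-Glo luminescence after 1 hr at room temperature. Normalized to DMSO and 10 uM staurosporine; AC50 from Hill fits.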

[5] = Cellular Toxicity (caspase-3) Mesangial (AID 660);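 also: combined caspase 3 and 7 activity read by Caspase-Glo luminescence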
Summary of the method: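 Mesangial cells, 1000/well, 5 h settle at 37 °C; compound 16 h, 37 °C; Caspase-Glo 3/7 reagent 20 min RT; luminescence. Norm.: DMSO = 0%, tamoxifen 100 uM = 100%. AC50, Hill fit.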

[6] = Cellular Toxicity (caspase-3) SK-N-SH (AID 661);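 also: 0% = DMSO basal and 100% = 10 µM staurosporine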
Summary of the method: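 Human neuroblastoma SK-N-SH, 1500 cells/well, 5 hr pre-incubation, then compound 16 hr, 37 °C. Caspase-Glo 3/7 reagent, 1 hr RT, luminescence. Norm. to DMSO/10 uM staurosporine; Hill-fit AC50.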

[7] = Cellular Toxicity (caspase-3) H-4-II-E (AID 663); settings: Potency: caspase-3 activation; also: potency is read from the fitted curve at half-maximal effect;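 as to caspase-3 activation: cells exposed to compound for 16 hr before readout; 0% = DMSO basal and 100% = 100 µM tamoxifen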
Summary of the method: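 Rat hepatoma H-4-II-E cells (1500/well) plated 5 hr, then exposed to compound titrations for 16 hr at 37 °C. Caspase-Glo 3/7 luminescence read after 20 min at RT; data normalized to DMSO and 100 uM tamoxifen, AC50 from Hill fits.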

[8] = Cellular Toxicity (caspase-3) N2a (AID 665);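 also: compound exposure lasted 16 h at 37 °C before readout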
Summary of the method: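 N2a cells, 1500/well, 5 h settle at 37 °C; cpd 16 h, 37 °C; Caspase-Glo 3/7, 1 h RT; luminescence. Norm: DMSO = 0, 10 uM staurosporine = 100%. AC50, Hill fit.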

[9] = Cell Viability - LYMP2-001 (AID 921);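 also: series mostly up to about 92 µM; 0% = DMSO only and full inhibition = tetraoctylammonium bromide control wells; nearly all actives have a fitted effect of over 70% in size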
Summary of the method: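 Cellular ATP loss read by luciferase luminescence after 24 h compound exposure at 37 C in complete medium. LYMP2-001 lymphoblastoid cells, 2500/well; qHTS concentration-response data fitted with Hill equation for AC50.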

[10] = Cell Viability - LYMP1-002 - Assay at 16 hr (AID 948);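 also: 0% = DMSO alone and full effect = 92 µM tetraoctylammonium bromide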
Summary of the method: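 ATP luminescence (CellTiter-Glo) was measured after 16 hr compound exposure at 37 C of 2500 lymphoblastoid LYMP1-002 cells per well. Concentration-response curves were fitted with the Hill equation to give AC50.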

[11] = MultiTox-Fluor Cytotoxicity Assay - LYMP1-003 - Dead Cells (AID 961); also: nearly all actives have a fitted effect of over 70% in size; also: potency is read from the fitted curve at half-maximal effect
Summary of the method: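 Acute toxicity is scored as increased dead-cell protease activity in human lymphoblastoid LYMP1-003 cells after 16 h compound exposure in complete culture medium. Activity is normalized to DMSO basal and 15 uM tetraoctylammonium bromide as full response.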

[12] = MultiTox-Fluor Cytotoxicity Assay - LYMP1-003 - Live Cells (AID 962);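 also: 0% = DMSO only and full loss = 92 µM tetraoctylammonium bromide; cytotoxic hits lower the live-cell protease signal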
Summary of the method: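 qHTS, 1536-well; 2500 cells/well LYMP1-003; 5 hr 37 C settle; cpd 16 hr 37 C; MultiTox-Fluor reagent 60 min RT; live-cell protease fluor. 405/510; Hill-fit AC50; tetraoctylammonium bromide pos. ctrl.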

[13] = Cell Viability - LYMP2-013 (AID 970); also: nearly all actives have a fitted effect of over 55% in size; also: potency is read from the fitted curve at half-maximal effect
Summary of the method: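 qHTS; 2500 lymphoblastoid cells/well; 5 hr 37 C settle; cpd 24 hr 37 C; CellTiter-Glo, 30 min RT; luminescence. AC50 = Hill fit.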

[14] = Cell Viability - LYMP2-023 (AID 975);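 also: cells exposed to compound for 24 hours at 37 °C; nearly all actives have a fitted effect of over 55% in size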; also: potency is read from the fitted curve at half-maximal effect
Summary of the method: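 2500 cells/well, 5 hr 37 C; cpd 24 hr 37 C; CellTiter-Glo, 30 min RT; luminescence. qHTS conc-response, Hill fit -> AC50. Pos ctrl tetraoctylammonium bromide.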

[15] = Cell Viability - LYMP2-025 (AID 976);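 also: series mostly up to about 92 µM; plate controls were DMSO only for no effect and tetraoctylammonium bromide control for full effect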
Summary of the method: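 Seed 2500 LYMP2-025 cells/well; 5 hr at 37 C; add compound; 24 hr at 37 C; add CellTiter-Glo; 30 min RT; read luminescence. AC50 from Hill-modelled concentration-response.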

[16] = Cell Viability - LYMP2-007 (AID 979);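 also: cells exposed to compound for 24 h before reading; nearly all actives have a fitted effect of over 60% in size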; also: potency is read from the fitted curve at half-maximal effect
Summary of the method: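 Luminescent ATP signal (CellTiter-Glo) serves as the viability read-out after 24 hr compound treatment of lymphoblastoid cells in complete medium at 37 C. Concentration-response data were fitted to the Hill equation to give AC50 values.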

[17] = Cell Viability - LYMP2-008 (AID 980); also: % is scaled to controls: 0 for no effect and ±100 for the full control effect; nearly all actives have a fitted effect of over 60% in size
Summary of the method: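 qHTS, human lymphoblastoid line, 2500 cells/well; 5 hr preincubation, 24 hr compound, 37 C. CellTiter-Glo ATP luminescence. AC50 via Hill equation. Tetraoctylammonium bromide positive control.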

[18] = Cell Viability - LYMP2-026 (AID 989); also: % is scaled to controls: 0 for no effect and ±100 for the full control effect; nearly all actives have a fitted effect of over 50% in size
Summary of the method: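 Luminescent ATP signal (CellTiter-Glo, 30 min room temperature) measures viable lymphoblastoid cells after 24 hr compound treatment at 37 C. Decreased ATP reflects acute toxicity; AC50 values come from Hill-equation modeling.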

[19] = qHTS Assay for Identification of Small Molecule Inducers of Hypoxia Response (AID 2120; active = well fitted curve in the direction sought with a large enough effect in the signal ratio, with a control signal flat, not every such curve was filed as active; the % refers to the signal ratio; also: 0% is about no effect)
Summary of the method: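 ME-180 HRE-bla cells plated in Opti-MEM/0.5% dialyzed FBS, rested 4-5 h, then dosed with compound titrations by pin tool. After 17 h at 37 degrees C, CCF4 dye loaded 2.5 h at RT; 460/530 nm ratio gave %Activity and AC50.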

[20] = qHTS assay for cell viability of HEK293 cells (AID 743288); settings: ATP luminescence (CellTiter-Glo), 18 h, stronger effect = lower value; also: % is scaled to controls: 0 for no effect and ±100 for the full control effect; nearly all actives have a fitted effect of over 50% in size
Summary of the method: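 Total intracellular ATP, measured with a luciferase-coupled reagent, indicates the number of viable HEK293 cells. Exposure to test chemicals lasts 18 h at 37 C in 1,536-well format at 2,000 cells/well.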

CC(C)OS(C)(=O)=O
inactive: outcome [1] | outcome [2] | outcome [3] | outcome [4] | outcome [5] | Potency [6] | Potency [7] | outcome [8] | Potency [9] | outcome [10] | Potency [11] | outcome [12] | Potency [13] | Potency [14] | Potency [15] | Potency [16] | Potency [17] | Potency [18] | Potency [19] | max response [20] -1.94%

O=[N+]([O-])/C=C/c1ccccc1
active: Potency [7] 6.31 µM | Potency [11] 50.1 µM | Potency [13] 50.1 µM | Potency [14] 50.1 µM | Potency [16] 31.6 µM
inactive: outcome [2] | outcome [4] | outcome [5] | Potency [6] | outcome [10] | outcome [12] | Potency [19] | max response [20] -10.7%

Oc1cccc(Cl)c1Cl
inactive: outcome [1] | outcome [2] | outcome [3] | outcome [4] | outcome [5] | Potency [6] | Potency [7] | outcome [8] | Potency [9] | outcome [10] | Potency [11] | outcome [12] | Potency [13] | Potency [14] | Potency [15] | Potency [16] | Potency [17] | Potency [18] | Potency [19] | max response [20] -3.83%

CCCCCOC(=O)c1ccccc1C(=O)OCCCCC
inactive: outcome [1] | outcome [2] | outcome [3] | outcome [4] | outcome [5] | Potency [6] | Potency [7] | outcome [8] | Potency [9] | outcome [10] | Potency [11] | outcome [12] | Potency [13] | Potency [14] | Potency [15] | Potency [16] | Potency [17] | Potency [18] | Potency [19] | max response [20] 4.12% and -1.01%

O=[N+]([O-])c1cc(Cl)c(Cl)c(Cl)c1
inactive: outcome [1] | outcome [2] | outcome [3] | outcome [4] | outcome [5] | Potency [6] | Potency [7] | outcome [8] | Potency [9] | outcome [10] | Potency [11] | outcome [12] | Potency [13] | Potency [14] | Potency [15] | Potency [16] | Potency [17] | Potency [18] | Potency [19] | max response [20] -14.7%

CCCC[N+](=O)[O-]
inactive: outcome [1] | outcome [2] | outcome [3] | outcome [4] | outcome [5] | Potency [6] | Potency [7] | outcome [8] | Potency [9] | outcome [10] | Potency [11] | outcome [12] | Potency [13] | Potency [14] | Potency [15] | Potency [17] | Potency [18] | Potency [19] | max response [20] -6.09%

O=C(O)C(Br)CBr (stereo unspecified)
inactive: outcome [1] | outcome [2] | outcome [3] | outcome [4] | outcome [5] | Potency [6] | Potency [7] | outcome [8] | Potency [9] | outcome [10] | Potency [11] | outcome [12] | Potency [13] | Potency [14] | Potency [15] | Potency [17] | Potency [18] | Potency [19] | max response [20] -8.07%

Cc1ccc(OP(=O)(Oc2ccc(C)cc2)Oc2ccc(C)cc2)cc1
inactive: outcome [1] | outcome [2] | outcome [3] | outcome [4] | outcome [5] | Potency [6] | Potency [7] | outcome [8] | Potency [9] | outcome [10] | Potency [11] | outcome [12] | Potency [13] | Potency [14] | Potency [15] | Potency [16] | Potency [17] | Potency [18] | Potency [19] | max response [20] -12.3% and -24.8%

ClC(Cl)Br
inactive: outcome [1] | outcome [2] | outcome [3] | outcome [4] | outcome [5] | Potency [6] | Potency [7] | outcome [8] | Potency [9] | outcome [10] | Potency [11] | outcome [12] | Potency [13] | Potency [14] | Potency [15] | Potency [16] | Potency [17] | Potency [18] | Potency [19] | max response [20] 7.42%

CCSC(=O)N1CCCCCC1
inactive: outcome [1] | outcome [2] | outcome [3] | outcome [4] | outcome [5] | Potency [6] | Potency [7] | outcome [8] | Potency [9] | outcome [10] | Potency [11] | outcome [12] | Potency [13] | Potency [14] | Potency [15] | Potency [16] | Potency [17] | Potency [18] | Potency [19] | max response [20] 2.92% and -12.6%

Cc1cc(N=Nc2ccccc2C)ccc1N
inactive: outcome [1] | outcome [2] | outcome [3] | outcome [4] | outcome [5] | Potency [6] | Potency [7] | outcome [8] | Potency [9] | outcome [10] | Potency [11] | outcome [12] | Potency [13] | Potency [14] | Potency [15] | Potency [16] | Potency [17] | Potency [18] | Potency [19] | max response [20] -13.3% and -11.6%

C=CC(=O)OCCN(C)C
inactive: outcome [1] | outcome [2] | outcome [3] | outcome [4] | outcome [5] | Potency [6] | Potency [7] | outcome [8] | Potency [9] | outcome [10] | Potency [11] | outcome [12] | Potency [13] | Potency [14] | Potency [15] | Potency [16] | Potency [17] | Potency [18] | Potency [19] | max response [20] -6.86%

c1ccc(P(c2ccccc2)c2ccccc2)cc1
inactive: outcome [1] | outcome [2] | outcome [3] | outcome [4] | outcome [5] | Potency [6] | Potency [7] | outcome [8] | Potency [9] | outcome [10] | Potency [11] | outcome [12] | Potency [13] | Potency [14] | Potency [15] | Potency [16] | Potency [17] | Potency [18] | Potency [19] | max response [20] -11.3%

BrCCc1ccccc1
inactive: outcome [1] | outcome [2] | outcome [3] | outcome [4] | outcome [5] | Potency [6] | Potency [7] | outcome [8] | Potency [9] | outcome [10] | Potency [11] | outcome [12] | Potency [13] | Potency [14] | Potency [15] | Potency [16] | Potency [17] | Potency [18] | Potency [19] | max response [20] -1.44%

Nc1c(Cl)cc([N+](=O)[O-])cc1Cl
inactive: outcome [1] | outcome [2] | outcome [3] | outcome [4] | outcome [5] | Potency [6] | Potency [7] | outcome [8] | Potency [9] | outcome [10] | Potency [11] | outcome [12] | Potency [13] | Potency [14] | Potency [15] | Potency [16] | Potency [17] | Potency [18] | Potency [19] | max response [20] 7.25% and -11.8%
